Source: PubChem
tim23-1 inh = inhibits growth of tim23-1 mutant yeast; S. cerevisiae tim23-1 growth, BacTiter-Glo luminescence, 24 h; inhibition, % at 20 µM; 330,000 tested, 1.3% active;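 active = growth inhibition of the mutant yeast at or above 50%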;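 note: temperature-sensitive mutant grown at 25 °C; plate controls were DMSO-treated mutant yeast for no effect and medium wells lacking yeast for full effect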
TIM10 inh = TIM10 yeast growth inhibition; AID 463195; 330,000 tested, 1.4% active; inhibition, % at 10 µM; S. cerevisiae TIM10 strain growth, BacTiter-Glo luminescence, 24 h;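 active = inhibition of 40% or more at the single tested concentration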;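 note: wild-type TIM10 isogenic control strain grown at permissive 25 °C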
tim10-1 inh = tim10-1 yeast growth inhibition; S. cerevisiae tim10-1 ts strain growth, BacTiter-Glo, 24 h; inhibition, % at 20 µM; 330,000 tested, 2.2% active; AID 463190;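 active = inhibition of at least 40%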;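 note: mutant grown at 25 °C; 0% = DMSO wells with yeast and 100% = wells holding no yeast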
MPTP inh = inhibitors of mitochondrial permeability transition pore; inhibition, % at 10 µM; 360,000 tested, 1.4% active; isolated mouse mitochondria, Ca2+ swelling absorbance, 30 min;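 active = inhibition of 50% or more, scaled per plate between neutral and stimulator controls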;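 note: 0% = DMSO wells given calcium and 100% = 1 mM EGTA wells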
Mdm2 MdmX PPI = human Mdm2/MdmX binding inhibition | SaOS-2 split-luciferase Mdm2/MdmX complementation, luminescence | inhibition, % at 8 µM | O15151+Q00987 | AID 485346 | 330,000 tested, 3% active;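 active = inhibition of at least 50% at 8 µM in the primary screen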
Target sequence (O15151 whole entry, looked up): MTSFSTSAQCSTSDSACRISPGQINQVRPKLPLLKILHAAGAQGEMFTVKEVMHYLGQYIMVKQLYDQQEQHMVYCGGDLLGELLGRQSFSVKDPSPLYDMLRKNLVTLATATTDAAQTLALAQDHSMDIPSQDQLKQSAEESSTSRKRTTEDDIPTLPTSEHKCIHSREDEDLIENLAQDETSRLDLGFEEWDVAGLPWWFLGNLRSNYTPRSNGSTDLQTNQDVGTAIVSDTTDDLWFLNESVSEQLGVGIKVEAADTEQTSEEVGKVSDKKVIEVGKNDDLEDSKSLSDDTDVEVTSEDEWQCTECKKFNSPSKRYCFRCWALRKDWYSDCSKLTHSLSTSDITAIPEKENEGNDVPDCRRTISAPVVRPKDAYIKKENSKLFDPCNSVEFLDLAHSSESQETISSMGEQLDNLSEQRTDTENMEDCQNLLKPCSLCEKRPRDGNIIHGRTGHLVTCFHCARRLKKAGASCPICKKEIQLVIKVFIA
Target sequence (Q00987 whole entry, looked up): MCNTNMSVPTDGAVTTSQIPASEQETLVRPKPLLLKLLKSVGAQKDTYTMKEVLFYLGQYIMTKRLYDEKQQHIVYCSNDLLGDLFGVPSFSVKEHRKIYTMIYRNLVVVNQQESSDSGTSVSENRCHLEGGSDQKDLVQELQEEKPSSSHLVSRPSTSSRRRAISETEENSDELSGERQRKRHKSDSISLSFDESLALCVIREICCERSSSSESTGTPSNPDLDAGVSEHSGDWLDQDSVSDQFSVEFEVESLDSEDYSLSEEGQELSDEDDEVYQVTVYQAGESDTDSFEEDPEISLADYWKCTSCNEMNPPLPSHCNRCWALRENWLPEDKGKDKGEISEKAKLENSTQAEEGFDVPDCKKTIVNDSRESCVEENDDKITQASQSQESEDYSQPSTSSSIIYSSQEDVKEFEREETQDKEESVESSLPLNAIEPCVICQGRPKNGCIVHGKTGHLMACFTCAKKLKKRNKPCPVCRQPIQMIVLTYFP
tim23-1 conf = tim23-1 yeast growth inhibition, confirmed; shares compounds with tim23-1 inh; S. cerevisiae tim23-1 growth, BacTiter-Glo luminescence, 24 h; inhibition, % at 20 µM; 4,400 tested, 83% active;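 active = inhibition above about 39% in either of two replicate wells at 20 µM, limit read from the data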;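 note: temperature-sensitive tim23-1 mutant grown at 25 °C; 0% = DMSO wells with yeast and 100% = medium wells without yeast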
* = called active by the depositor; nt = not tested or not shown. Rows were chosen to be rich in hits. Some 6.3% of all compounds tested hit in one or more screens of this group.

SMILES | tim23-1 inh | TIM10 inh | tim10-1 inh | MPTP inh | Mdm2 MdmX PPI | tim23-1 conf
Cc1ccccc1NC(=S)N(Cc1cccs1)C1CCCCC1 | 51* | 28 | 34 | 0 | 10 | 39*
COc1ccc(Cl)cc1-c1cc(C(=O)NCc2ccccc2)[nH]n1 | nt | nt | nt | 1 | nt | nt
O=C(c1[nH]c(C(F)(F)F)nc1-c1ccccc1)N1CCN(c2c(Cl)cncc2Cl)CC1 | nt | nt | nt | -1 | nt | nt
O=C(NCc1ccc2c(c1)OCO2)c1cccc(Cl)c1 | 10 | -2 | 8 | 3 | 19 | nt
Cc1cc(N=Cc2cc(Br)ccc2O)no1 | 67* | 8 | 36 | -1 | 3 | 34
O=C(NCc1ccc2c(c1)OCO2)Nc1cccc(Cl)c1 | 53* | 28 | 2 | 5 | -4 | 64*
NC(c1ccccc1)c1csc(Nc2ccc(C(=O)c3ccccc3)cc2)n1 (centres undefined) | nt | nt | nt | 0 | nt | nt
COc1cc2c(cc1OC)C(c1cccs1)N(C(=O)C(C)C)CC2 (centres undefined) | 10 | 13 | 18 | 3 | -1 | nt
Cc1cc(/C=C2/C(=N)N3C(=NC2=O)SN=C3S(C)(=O)=O)c(C)n1-c1ccccc1F | 11 | 25 | 23 | 33 | -22 | nt
Cc1ccc(C)c(NC(=O)c2cc([N+](=O)[O-])cc([N+](=O)[O-])c2)c1 | 55* | 18 | 29 | 1 | -8 | 51*
CCN(CC)C(=O)[C@H]1C[C@H](CC(=O)NCCC2=CCCCC2)C(=O)N2CCc3c([nH]c4ccc(Cl)cc34)[C@]12C | 58* | -1 | 16 | -2 | 26 | 33
O=C(c1cc(-c2ccccc2Cl)nc2ccccc12)N1CCN(c2ccccn2)CC1 | 54* | 24 | 18 | -1 | -22 | 44*
COc1cccc(NC(=S)N2CCC(c3ccc(C)cc3)C2)c1 (centres undefined) | 53* | 11 | 13 | 0 | -9 | 37
O=C(Nc1cccc([N+](=O)[O-])c1)c1ccccc1 | 25 | 12 | -33 | 2 | -15 | nt
COC(=O)c1sccc1NC(=O)Nc1ccc(OC)c(OC)c1 | -3 | 11 | 2 | 0 | 8 | nt
O=C(N/N=C/C=C\c1ccco1)c1cccs1 | 64* | 23 | 9 | -1 | 5 | 53*
N#Cc1ccc(-c2nc3cc(Cl)ccc3c(=O)n2O)cc1 | 50* | 28 | 28 | 0 | 29 | 56*
CCOc1ccc(-n2ccnc(SCC(=O)Nc3ccc(CC)cc3)c2=O)cc1 | 56* | 7 | 16 | 0 | -32 | 53*
O=C(N/N=C/c1cccc(OCc2ccccc2)c1)c1cccs1 | 55* | -7 | -7 | 12 | -23 | 42*
CC1(C(=O)NCc2cccs2)CCN1CCc1ccccc1 (centres undefined) | nt | nt | nt | 0 | nt | nt
CC(C)c1ccc(NC(=O)Nc2nc(C(N)c3ccccc3)cs2)cc1 (centres undefined) | nt | nt | nt | 5 | nt | nt
CCn1c(N2CCN(S(=O)(=O)c3ccc(Cl)cc3)CC2)nc2ccccc21 | 63* | 13 | 21 | 20 | -6 | 43*
COc1ccc2c(c1)C(=O)N(c1ccc(C)cc1C)C(=O)C2(C)C | 55* | 36 | 33 | -2 | 28 | 57*
O=C1NC[C@H](CCCCN2C[C@H](Cc3ccc(O)cc3)N(CCc3ccc(O)cc3)C(=O)C2=O)N(Cc2ccccc2)C1=O | nt | nt | nt | 0 | nt | nt
O=C(O)c1ccc([N+](=O)[O-])c2c1C(=O)c1ccccc1C2=O | -1 | -12 | 10 | 2 | 9 | nt
SMILES | tim23-1 inh | TIM10 inh | tim10-1 inh | MPTP inh | Mdm2 MdmX PPI | tim23-1 conf
COc1cc(C(=O)NCCc2cc3c(OC)ccc(OC)c3[nH]c2=O)cc(OC)c1OC | 13 | 16 | 11 | -1 | 15 | nt
C[C@H]1CN([C@@H](C)CO)C(=O)CCCn2nncc2CO[C@H]1CN(C)C(=O)C1CC1 | nt | nt | nt | 1 | nt | nt
CC(=O)Nc1ccc(-c2c(C)cc3oc(=O)cc(-c4ccccc4)c3c2C)cc1 | 50* | 3 | 28 | -1 | 23 | 33
Cc1ccc(NC(=O)C2(C)CCN2C(=O)Cc2ccc(C(C)(C)C)cc2)cc1C (centres undefined) | nt | nt | nt | 2 | nt | nt
CC1=NN(c2ccccc2)C(=O)/C1=C/c1c(O)n(-c2ccc(F)c(Cl)c2)[nH]c1=O | 58* | 34 | 35 | nt | -47 | 43*
Cc1ccn2cc(C(=O)Nc3ccccc3N3CCOCC3)nc2c1 | 56* | 33 | 20 | 2 | -17 | 41*
CCCCN1Cc2ccccc2Oc2cc(Br)ccc2S1(=O)=O | 51* | -8 | 22 | -1 | 23 | 23
Cc1ccc(-c2nc(CNC(=O)c3cc(C)on3)cs2)cc1 | 53* | -8 | -11 | 1 | 15 | 41*
